Assay [1] has as its system Plasmodium falciparum Sir2 (PF13_0152, Sir2A). In words: pfSir2 binders on small-molecule microarrays, primary screen, biochemical, small-molecule microarray, 635 nm fluorescence (AID 1098).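 Note: score merges spot fluorescence intensity with its signal-to-noise ratio.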 The following applies: small-molecule microarray binding, fluorescence 635 nm; higher = more signal.
Assay [2] is described as follows: small-molecule microarray binders of probe aDKK1, primary screen, biochemical, biotinylated probe, 635/667 nm fluorescence (AID 1099).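 Note: score merges 667nm spot fluorescence with signal to noise across triplicate slides; reference of the scale not given here.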 The following applies: higher = more signal.
A short description of assay [3]: small-molecule microarray binders of probe aCHRDL2, primary screen, biochemical, biotinylated probe, 635/667 nm fluorescence (AID 1100). The following applies: higher = more signal.
The nature of assay [4]: splicing luciferase reporter signal modulators, primary screen, spliceosome inhibition project, cell-based, HEK293, splice +/- reporter (AID 1101).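 Note: HEK293 cells carrying a splicing-competent luciferase reporter gene; test concentration not given here.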 The following applies: luminescence, 24 h, higher = more signal, called active from +8 up or from −8 down. A general note: A reporter such as luciferase makes a cellular process visible.
Assay [5] deals with Fibroblast growth factor 10 (Homo sapiens) (UniProt O15520). Briefly: FGF10 binders on small-molecule microarrays, primary screen, biochemical, small-molecule microarray, 635 nm fluorescence (AID 1102). The following applies: FGF10 binding, fluorescence 635 nm, higher = more signal.
The test system of assay [6] is glycogen synthase kinase-3 (GSK3A per assay name; protocol says GSK3B). Briefly: GSK3 binders on small-molecule microarrays, primary screen, biochemical, small-molecule microarray, 635 nm fluorescence, GSK3A (AID 1103). Note: the record names both GSK3A and GSK3B. Particulars: small-molecule microarray binding, fluorescence 635 nm; higher = more signal.
For assay [7], the target named is Epidermal growth factor receptor (Homo sapiens) (UniProt P00533). In words: EGFR binders on small-molecule microarrays, primary screen, biochemical, small-molecule microarray, 635 nm fluorescence (AID 1104).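 Note: score merges 667 nm emission intensity with spot signal to noise over triplicate slides.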 The following applies: EGFR binding, higher = more signal.
Assay [8] has as its target Follistatin-related protein 3 (Homo sapiens) (UniProt O95633). Briefly: FSTL3 binders on small-molecule microarrays, primary screen, biochemical, small-molecule microarray, 635 nm fluorescence (AID 1105).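 Note: score merges emission near 667 nm and signal to noise per printed spot across three slides.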 The following applies: FSTL3 binding, higher = more signal.
Assay [9] addresses Dickkopf-related protein 1 (Homo sapiens) (UniProt O94907). Briefly: DKK1 binders on small-molecule microarrays, primary screen, biochemical, small-molecule microarray, 635 nm fluorescence scan (AID 1106).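 Note: score merges emission near 667 nm with signal to noise over three replicate slides.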 Particulars: DKK1 binding, higher = more signal.
For assay [10], the system named is Inhibin beta A chain (activin A). In words: INHBA (activin A) binders on microarrays, primary screen, biochemical, small-molecule microarray, 635 nm fluorescence scan (AID 1107).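 Note: mouse activin A protein probed at 4.33 µg/mL on printed slides; score merges bound-protein fluorescence near 667 nm with spot signal-to-noise.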 Particulars: small-molecule microarray binding, higher = more signal.

Activity calls are given as the source filed them.

Sequence of Epidermal growth factor receptor (Homo sapiens) (P00533 whole entry, looked up): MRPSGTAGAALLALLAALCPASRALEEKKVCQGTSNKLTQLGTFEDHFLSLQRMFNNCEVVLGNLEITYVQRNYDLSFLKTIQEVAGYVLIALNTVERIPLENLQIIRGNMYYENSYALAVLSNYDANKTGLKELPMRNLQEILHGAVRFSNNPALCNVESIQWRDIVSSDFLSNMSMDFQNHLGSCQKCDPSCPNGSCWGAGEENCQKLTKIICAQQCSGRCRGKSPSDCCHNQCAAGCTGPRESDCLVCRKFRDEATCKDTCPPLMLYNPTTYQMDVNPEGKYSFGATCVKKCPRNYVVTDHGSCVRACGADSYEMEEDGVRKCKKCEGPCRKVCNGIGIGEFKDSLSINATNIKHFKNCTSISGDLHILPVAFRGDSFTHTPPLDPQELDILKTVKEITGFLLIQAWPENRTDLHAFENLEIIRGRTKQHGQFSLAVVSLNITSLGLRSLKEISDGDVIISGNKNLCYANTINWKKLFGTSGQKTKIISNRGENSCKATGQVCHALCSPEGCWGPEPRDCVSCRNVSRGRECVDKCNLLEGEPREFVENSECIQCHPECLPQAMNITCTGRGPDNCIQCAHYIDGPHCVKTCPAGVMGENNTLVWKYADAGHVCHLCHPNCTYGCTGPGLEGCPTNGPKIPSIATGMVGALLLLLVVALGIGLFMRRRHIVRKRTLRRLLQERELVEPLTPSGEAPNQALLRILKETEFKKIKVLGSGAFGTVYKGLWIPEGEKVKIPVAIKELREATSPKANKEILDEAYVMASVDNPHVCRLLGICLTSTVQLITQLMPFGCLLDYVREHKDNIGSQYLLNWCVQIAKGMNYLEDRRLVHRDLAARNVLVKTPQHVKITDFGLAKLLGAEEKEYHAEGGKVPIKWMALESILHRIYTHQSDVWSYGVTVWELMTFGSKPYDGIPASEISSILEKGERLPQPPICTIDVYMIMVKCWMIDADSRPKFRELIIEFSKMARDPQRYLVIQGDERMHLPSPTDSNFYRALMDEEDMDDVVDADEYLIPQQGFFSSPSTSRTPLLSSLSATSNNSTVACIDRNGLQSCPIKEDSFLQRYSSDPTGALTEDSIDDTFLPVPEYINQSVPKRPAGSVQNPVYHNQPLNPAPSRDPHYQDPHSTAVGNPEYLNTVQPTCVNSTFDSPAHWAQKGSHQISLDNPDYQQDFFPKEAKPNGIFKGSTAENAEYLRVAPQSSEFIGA
Sequence of Follistatin-related protein 3 (Homo sapiens) (O95633 whole entry, looked up): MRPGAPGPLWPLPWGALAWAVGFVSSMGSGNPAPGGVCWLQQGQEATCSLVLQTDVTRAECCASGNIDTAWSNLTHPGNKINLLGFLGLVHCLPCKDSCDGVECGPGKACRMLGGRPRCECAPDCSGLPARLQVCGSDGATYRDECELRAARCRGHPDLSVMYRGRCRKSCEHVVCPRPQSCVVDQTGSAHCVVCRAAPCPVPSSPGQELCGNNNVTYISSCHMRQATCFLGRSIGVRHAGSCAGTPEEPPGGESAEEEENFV
Sequence of Fibroblast growth factor 10 (Homo sapiens) (O15520 whole entry, looked up): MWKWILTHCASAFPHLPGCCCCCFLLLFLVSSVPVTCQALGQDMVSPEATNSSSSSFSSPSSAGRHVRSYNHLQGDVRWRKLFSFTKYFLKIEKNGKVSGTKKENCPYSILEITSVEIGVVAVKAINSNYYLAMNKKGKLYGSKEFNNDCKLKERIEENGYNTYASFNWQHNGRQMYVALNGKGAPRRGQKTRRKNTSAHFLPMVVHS
Sequence of Dickkopf-related protein 1 (Homo sapiens) (O94907 whole entry, looked up): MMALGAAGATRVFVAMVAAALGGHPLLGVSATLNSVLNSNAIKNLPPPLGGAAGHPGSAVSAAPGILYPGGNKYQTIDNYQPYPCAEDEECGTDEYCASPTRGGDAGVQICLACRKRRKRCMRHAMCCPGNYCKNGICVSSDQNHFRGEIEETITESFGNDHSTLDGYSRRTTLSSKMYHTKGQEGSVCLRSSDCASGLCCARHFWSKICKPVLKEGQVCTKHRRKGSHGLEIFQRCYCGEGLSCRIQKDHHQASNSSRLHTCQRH

As for `COc1ccc([Si](C)(C)[C@H]2[C@H](CCn3cc(CCO)nn3)O[C@@]3(C(=O)N(Cc4cccc(N5C(=O)c6cccc7cccc5c67)c4)c4ccccc43)[C@@H]2C)cc1`, the composite z-score in assay [1] was 1.23; in assay [2], -0.0314; in [3], -0.567; in assay [5] it was 1.27; in [6], 0.719; in assay [7], 0.268. The composite z-score in assay [8] was 0.81; in assay [9], 0.848; in [10] it was -0.427. Besides, the z-score in [4] is -1.61 (inactive).
Take `O=C1O[C@H](c2ccccc2)[C@H](c2ccccc2)N2[C@H]1[C@@H](C(=O)N1CCCCCCC1)[C@]1(C(=O)Nc3ccc(C#CCCO)cc31)[C@H]2c1ccc(OCCO)cc1`: the composite z-score in [1] is 2.14; in [2] it was 2.78; in [3], 1.42; in assay [5], 1.65; in assay [6], 1.45; in assay [7] it was 1.89. Moreover, the composite z-score in assay [8] came out at 1.66; in assay [9], 2.65; in assay [10], 1.9. Besides, in assay [4], the z-score was -0.302 (inactive).
Consider `C=CC[C@]1(C(=O)N2CCOCC2)N=C(c2ccc(OCCCO)cc2)O[C@H]1c1ccccc1CN=[N+]=[N-]`, for which the composite z-score was 1.55 in assay [1]; 0.0557 in assay [2]; 0.948 in assay [3]; 1.24 in assay [5]; 0.0251 in assay [6]; -0.124 in assay [7]. Further, the composite z-score in assay [8] was 0.879; in [9], -0.121; in assay [10], 0.58. Also, the z-score in assay [4] was -0.244 (inactive).
As for `C=C(CCCC)/C(=C/C[C@@H](OC(=O)c1ccncc1)c1ccccc1OCCO)c1cc(C(=O)OC)ccc1OC`, the composite z-score in assay [1] was 0.96; in assay [2], -0.0551; in [3], -0.133; in assay [5] it was 0.659; in assay [6], 0.272; in [7], 0.145. Moreover, the composite z-score in [8] amounted to 0.422; in assay [9], 0.135; in [10], 0.851. The z-score in assay [4] was -0.322 (inactive).
With `C[N+](C)(C)CCCC[C@@H]1NC(=O)[C@H]2C[C@@H](C(=O)NCCCCCCN)[C@@H](c3cccc(OCCO)c3)N2C1=O`, the composite z-score in [1] was 1.56; in assay [2] it was 1.82; in assay [3], 0.984; in [5], 1.17; in assay [6] it was 1.33; in assay [7], 0.717. Further, the figures for the composite z-score in assay [8], in assay [9] and in assay [10] were 1.28, 1.27 and 1.63, respectively. Moreover, the z-score in [4] is -0.481 (inactive).
In the case of `NC(=O)[C@H]1[C@@H]2C(=O)O[C@@H](c3ccccc3)[C@@H](c3ccccc3)N2[C@@H](c2ccc(O)cc2)[C@]12C(=O)Nc1ccc(C#CC3(O)CCCCCC3)cc12`, the composite z-score in [1] is 1.37; in [2], 0.156; in assay [3], 0.0715; in [5], 1.36; in assay [6], 1.31; in assay [7], 0.53. Also, the composite z-score in assay [8] was determined as 1.42; in assay [9], 0.573; in [10], 0.593. In [4], the z-score was -1.32 (inactive).
`COC(=O)[C@@]1(Cc2ccccc2)[C@H]2c3cc(C(=O)N4CCCC4)n(CCO)c3C[C@H]2CN1C(=O)c1ccccc1`: the composite z-score was found to be 0.346 in assay [1]; 2.22 in assay [2]; 1.5 in assay [3]; 0.615 in assay [5]; 0.343 in assay [6]; 0.414 in assay [7]. Further, the composite z-score in assay [8] is 1.14; in assay [9], 0.337; in assay [10] it was 0.305. In addition, the z-score in assay [4] is -1.88 (inactive).
As to `C=C(COC)C(=O)CC[C@H](OC(=O)c1ccccc1-c1ccccc1C(=O)O)c1ccc(CO)o1`, the composite z-score is 0.806 in assay [1]; -0.416 in assay [2]; -0.479 in assay [3]; 1.43 in assay [5]; 0.645 in assay [6]; -0.358 in [7]. Moreover, the composite z-score in assay [8] turned out to be 0.451; in assay [9], 0.532; in assay [10], 1.19. In assay [4], the z-score was -0.0254 (inactive).
Consider `CN1C(=O)C2C=CC(C(O)C3CCCCC3)N(N(c3ccccc3)c3ccccc3)C2C1=O` (stereo not given), for which the composite z-score in assay [1] is -0.941; in assay [2], 0.993; in [3], 0.895; in assay [5], 0.189; in [6], -1.14; in [7], -1.34. Moreover, the composite z-score in [8] was -1.14; in assay [9], -1.28; in assay [10], 1.48. Also, in assay [4], the z-score is 1.12 (inactive).
With `CCC[C@@H]1C[C@@]1(CCC)[C@@H](NC(=O)c1cccs1)c1ccc(Cl)cc1`, the composite z-score in [1] is -0.67; in assay [2] it was 0.119; in assay [3] it was 1.09; in assay [5], -0.341; in [6] it was -0.919; in assay [7], -2.21. For the same molecule, the composite z-score is -2.17 in [8], -1.76 in [9] and 0.948 in assay [10]. Further, the z-score in [4] is -1.15 (inactive).
For the molecule `C=C(CCCC)/C(=C/C[C@H](OC(=O)c1ccncc1)c1ccc(CO)o1)c1cc(C(=O)OC)ccc1OC`, the composite z-score in assay [1] was 1.21; in assay [2], 0.0946; in [3], -0.125; in [5], 0.565; in assay [6], 1.26; in assay [7], 0.356. In addition, the composite z-score in assay [8] was found to be 0.928; in assay [9] it was 0.575; in [10], 0.554. The z-score in assay [4] is 0.84 (inactive).
For the molecule `[N-]=[N+]=Nc1ccccc1[C@@H]1OC(c2ccc(OCCCO)cc2)=N[C@]1(CCS(=O)(=O)c1ccccc1)C(=O)NCc1ccccc1`, the composite z-score in assay [1] was determined as 1.29; in [2], 1.24; in assay [3], 1.28; in [5], 1.25; in [6] it was 0.309; in assay [7], 0.0329. Besides, the composite z-score in assay [8] is 1.18; in [9], -0.244; in assay [10] it was 1.06. The z-score in assay [4] was 0.385 (inactive).
As to `COCCOC(=O)N1C(=O)[C@@]2(c3cc(C#CC4(O)CCCCCC4)ccc31)[C@H](C(=O)NC[C@H](O)c1ccccc1)[C@H]1C(=O)O[C@H](c3ccccc3)[C@H](c3ccccc3)N1[C@@H]2c1ccc(OCCO)cc1`, the composite z-score was 0.971 in assay [1]; -0.0726 in [2]; -0.0689 in assay [3]; 0.68 in [5]; 0.673 in assay [6]; 0.429 in assay [7]. The composite z-score in assay [8] worked out at 0.834; in assay [9], 0.348; in [10], 0.193. For the same molecule, the z-score in [4] was -1.15 (inactive).
As for `CC(C)(C)OC(=O)CC[C@]1(C(=O)O)COC(c2ccc(OCCCO)cc2)=N1`, the composite z-score in [1] is 0.337; in assay [2] it was 0.768; in assay [3], 0.553; in assay [5] it was -0.577; in assay [6], -0.69; in [7], -0.609. For the same molecule, the values for the composite z-score in [8], in assay [9] and in assay [10] were -1.2, -1.51 and 0.469, respectively. Further, in assay [4], the z-score is 0.14 (inactive).
For the molecule `CCN(CC)c1ccc(N2CC=CC34O[C@@H]5/C=C\CCCOC(=O)C5[C@H]3C(=O)N(CCCCCCO)[C@@H]4C2=O)cc1` (stereo not given in full), the composite z-score in assay [1] is 1.96; in assay [2], -0.202; in assay [3] it was 0.733; in assay [5], -0.983; in [6] it was -0.521; in assay [7], -1.4. In addition, the composite z-score is -0.76 in [8], -1.82 in [9] and 0.751 in assay [10]. In assay [4], the z-score is -1.13 (inactive).
Consider `COc1cc(C(O)C2C=CC3C(=O)N(C)C(=O)C3N2NC(=O)OC(C)(C)C)cc(OC)c1OC` (stereo not given), for which the composite z-score in assay [1] stood at 1.27; in [2] it was 1.2; in assay [3], 0.739; in assay [5], 0.447; in [6], 0.833; in assay [7], 0.189. For the same molecule, the figures for the composite z-score in assay [8], in assay [9] and in [10] were 0.234, -0.076 and 0.442, respectively. Besides, in [4], the z-score is 1.21 (inactive).
Take `COc1cc2c(cc1OC)CN(C(=O)[C@@H]1[C@H]3C(=O)O[C@H](c4ccccc4)[C@H](c4ccccc4)N3[C@H](c3ccc(OCCO)cc3)[C@@]13C(=O)Nc1ccc(C#CCCO)cc13)CC2`: the composite z-score was 1.18 in assay [1]; -0.0226 in [2]; 0.772 in [3]; 1.28 in assay [5]; 1.27 in [6]; 0.714 in assay [7]. Also, the composite z-score in [8] is 1.23; in [9], 0.646; in assay [10], 0.638. In addition, the z-score in assay [4] is -0.921 (inactive).

(Values after PubChem BioAssay.)
